# Reference: PubChem BioAssay (Tox21)
# Several values for one entry are separate records, joined by “and”; a condition that tells them apart may be missing. Equal entries are not always repeated. Records with an inconclusive call do not appear. A call without a number means that no potency is given here. The source holds several records for some structures; these can differ, active in one and inactive in another. Activity calls are given as the source filed them. Unless noted, calls come from the whole dose curve; as a rule, active = well fitted curve in the direction sought with a large enough effect in the repeat runs; inconclusive = weak or mixed curves; inactive = no such curve, though single readings can be large; an effect the other way counts as inactive or inconclusive.
# Key:
# [1] = qHTS assay to test for compound auto fluorescence at 535 nm (green) in HEK293 cells (AID 720680)
# [2] = qHTS assay to test for compound auto fluorescence at 460 nm (blue) in HEK293 cell free culture (AID 720681)
# In short: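 Compounds were added to cell-free DMEM with 10% FBS and fluorescence read directly. The blue channel used 405 nm excitation and 460 nm emission, with triamterene as the reference fluorophore.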
# [3] = qHTS assay to test for compound auto fluorescence at 535 nm (green) in HEK293 cell free culture (AID 720682)
# In short: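 Measurement is a direct plate read of green fluorescence (485 nm in, 535 nm out) after compound addition to serum-supplemented DMEM lacking cells, with fluorescein used to express intensities.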
# [4] = qHTS assay to test for compound auto fluorescence at 590 nm (red) in HEK293 cell free culture (AID 720683)
# In short: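 Cell-free wells of DMEM with 10% FBS received compound, and intrinsic fluorescence was read at excitation/emission 540/590 nm. Values expressed as equivalence to Rose Bengal sodium.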
# [5] = qHTS assay to test for compound auto fluorescence at 590 nm (red) in HepG2 cell free culture (AID 720684)
# In short: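 Compound was pinned into wells holding MEM with 10% FBS and no cells, and red fluorescence was read at Ex/Em 540/590 nm. Signal is expressed as auto fluorescence equivalency relative to Rose Bengal sodium.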
# [6] = qHTS assay to test for compound auto fluorescence at 460 nm (blue) in HepG2 cell free culture (AID 720685)
# In short: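 Compound (23 nL) or DMSO pinned into cell-free MEM with 10% FBS; blue fluorescence read at 405/460 nm excitation/emission, expressed as auto-fluorescence equivalency to triamterene.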
# [7] = qHTS assay to test for compound auto fluorescence at 535 nm (green) in HepG2 cell free culture (AID 720686)
# [8] = qHTS assay to test for compound auto fluorescence at 460 nm (blue) in HepG2 cells (AID 720687)
# In short: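 HepG2 cells in MEM with 10% FBS, attached overnight at 37 C, were exposed to compound or DMSO for 1 hr at 37 C, 5% CO2. Blue fluorescence was read at 405/460 nm, with triamterene as reference fluorophore.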
# [9] = biological target: Glucocorticoid receptor (Homo sapiens) (UniProt P04150); experiment: qHTS assay to identify small molecule agonists of the glucocorticoid receptor (GR) signaling pathway (AID 720691; active = well fitted activation curve with a large enough effect in the signal ratio in the repeat runs, not every such curve was filed as active; the % refers to the signal ratio; note: potency is the fitted concentration of half-maximal effect)
# Sequence of Glucocorticoid receptor (Homo sapiens) (P04150 whole entry, looked up): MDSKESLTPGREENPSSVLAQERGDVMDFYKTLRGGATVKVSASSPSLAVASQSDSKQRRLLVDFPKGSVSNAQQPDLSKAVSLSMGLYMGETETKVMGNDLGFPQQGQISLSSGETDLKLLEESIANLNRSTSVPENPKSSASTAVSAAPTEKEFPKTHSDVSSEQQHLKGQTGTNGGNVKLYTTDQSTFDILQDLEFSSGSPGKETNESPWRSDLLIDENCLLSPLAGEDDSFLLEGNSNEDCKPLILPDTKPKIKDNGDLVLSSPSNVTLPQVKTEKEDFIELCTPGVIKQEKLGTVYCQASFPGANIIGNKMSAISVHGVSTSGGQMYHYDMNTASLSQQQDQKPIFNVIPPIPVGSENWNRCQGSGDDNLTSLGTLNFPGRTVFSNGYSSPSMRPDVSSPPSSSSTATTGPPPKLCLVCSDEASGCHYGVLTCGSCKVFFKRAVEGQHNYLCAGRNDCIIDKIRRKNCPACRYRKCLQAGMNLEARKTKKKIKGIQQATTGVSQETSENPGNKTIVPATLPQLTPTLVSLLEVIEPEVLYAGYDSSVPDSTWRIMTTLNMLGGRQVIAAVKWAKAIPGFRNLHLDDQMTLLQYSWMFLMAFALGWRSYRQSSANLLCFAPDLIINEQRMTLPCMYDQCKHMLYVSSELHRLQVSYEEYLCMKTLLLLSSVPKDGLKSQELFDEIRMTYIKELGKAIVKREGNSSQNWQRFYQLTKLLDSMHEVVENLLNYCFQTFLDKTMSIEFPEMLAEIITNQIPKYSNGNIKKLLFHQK
# In short: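 GR-bla HeLa cells carrying a GRE-driven beta-lactamase reporter, exposed to compounds for 18 h at 37 C. Reporter activation read as fluorescence after 2 h with LiveBLAzer B/G FRET substrate at room temperature.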
# [10] = qHTS assay to identify small molecule antagonists of the glucocorticoid receptor (GR) signaling pathway - cell viability counter screen (AID 720693); note: nearly all actives have a fitted effect of over 55% in size
# [11] = qHTS assay for identifying genotoxic compounds that show differential cytotoxicity against isogenic chicken DT40 cell lines with known DNA damage response pathways - wild type cell line (AID 743012); note: nearly all actives have a fitted effect of over 60% in size; note: potency is the fitted concentration of half-maximal effect
# In short: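 Wild-type DT40 cells (300/well) exposed to compounds for 40 hours at 37 C/5% CO2. Viability read by CellTiter-Glo luminescence after 30 min at room temperature.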
# [12] = qHTS assay for identifying genotoxic compounds that show differential cytotoxicity against isogenic chicken DT40 cell lines with known DNA damage response pathways - Rev3 mutant cell line (AID 743014); note: nearly all actives have a fitted effect of over 55% in size; note: potency is the fitted concentration of half-maximal effect
# [13] = qHTS assay for identifying genotoxic compounds that show differential cytotoxicity against isogenic chicken DT40 cell lines with known DNA damage response pathways - Rad54/Ku70 mutant cell line (AID 743015); note: nearly all actives have a fitted effect of over 60% in size; note: potency is the fitted concentration of half-maximal effect
# [14] = qHTS assay to identify small molecule antagonists of the androgen receptor (AR) signaling pathway - cell viability counter screen (AID 743033; note: nearly all actives have a fitted effect of over 45% in size; note: potency is the fitted concentration of half-maximal effect)
# [15] = qHTS assay to identify small molecule antagonists of the androgen receptor (AR) signaling pathway using the MDA cell line - cell viability counter screen (AID 743041; note: nearly all actives have a fitted effect of over 45% in size; note: potency is the fitted concentration of half-maximal effect)
# In short: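 MDA-kb2 AR-luc cells (MMTV-luciferase, AR/GR responsive) treated with compounds plus R1881 agonist for 16 h at 37C. CellTiter-Fluor added at 15.5 h; fluorescence read after 30 min in the same wells.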
# [16] = biological target: Glucocorticoid receptor (Homo sapiens) (UniProt P04150); experiment: qHTS assay to identify small molecule antagonists of the glucocorticoid receptor (GR) signaling pathway (AID 720692; active = well fitted inhibition curve with a large enough effect in the signal ratio in the repeat runs, not every such curve was filed as active; the % refers to the signal ratio; note: potency is the fitted concentration of half-maximal effect)
# In short: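 GR-bla HeLa cells carrying a GRE-driven beta-lactamase reporter received compound after 4 h plating, then dexamethasone (5 nM final). After 18 h at 37C, the FRET substrate was loaded for 2 h at room temperature and fluorescence read.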
# [17] = biological target: Androgen receptor (Homo sapiens) (UniProt P10275); experiment: qHTS assay to identify small molecule antagonists of the androgen receptor (AR) signaling pathway (AID 743035; active = well fitted inhibition curve with a large enough effect in the signal ratio in the repeat runs, not every such curve was filed as active; the % refers to the signal ratio)
# Sequence of Androgen receptor (Homo sapiens) (P10275 whole entry, looked up): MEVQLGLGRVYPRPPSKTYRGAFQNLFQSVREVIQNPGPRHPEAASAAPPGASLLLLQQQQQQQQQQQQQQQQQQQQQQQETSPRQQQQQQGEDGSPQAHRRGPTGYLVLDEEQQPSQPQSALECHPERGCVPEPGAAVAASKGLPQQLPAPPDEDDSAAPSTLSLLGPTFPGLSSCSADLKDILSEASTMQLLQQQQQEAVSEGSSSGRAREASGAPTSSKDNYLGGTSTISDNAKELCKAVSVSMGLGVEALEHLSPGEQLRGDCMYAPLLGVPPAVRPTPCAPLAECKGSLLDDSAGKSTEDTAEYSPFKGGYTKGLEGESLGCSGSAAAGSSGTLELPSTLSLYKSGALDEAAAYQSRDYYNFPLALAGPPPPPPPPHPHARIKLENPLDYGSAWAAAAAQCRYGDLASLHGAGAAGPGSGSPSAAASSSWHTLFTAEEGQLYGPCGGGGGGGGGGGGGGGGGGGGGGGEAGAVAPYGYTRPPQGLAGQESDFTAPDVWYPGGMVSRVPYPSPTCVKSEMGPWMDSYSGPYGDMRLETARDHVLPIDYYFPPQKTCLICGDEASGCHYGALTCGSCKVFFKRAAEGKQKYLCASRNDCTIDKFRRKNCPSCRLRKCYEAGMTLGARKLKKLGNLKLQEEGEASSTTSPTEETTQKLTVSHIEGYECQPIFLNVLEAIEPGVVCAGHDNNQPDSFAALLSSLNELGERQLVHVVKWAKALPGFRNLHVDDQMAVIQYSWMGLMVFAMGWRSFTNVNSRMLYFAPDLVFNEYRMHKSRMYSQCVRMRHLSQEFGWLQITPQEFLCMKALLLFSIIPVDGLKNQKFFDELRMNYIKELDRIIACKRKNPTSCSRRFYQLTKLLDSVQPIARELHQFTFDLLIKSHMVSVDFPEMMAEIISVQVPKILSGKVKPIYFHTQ
# In short: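 HEK293 cells stably carrying UAS-beta-lactamase reporter, 2,000/well, given compounds plus R1881 agonist and incubated 16 h at 37C. LiveBLAzer B/G FRET substrate then added for 2 h at room temperature before fluorescence reading.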
# [18] = biological target: Androgen receptor (Homo sapiens) (UniProt P10275); experiment: qHTS assay to identify small molecule agonists of the androgen receptor (AR) signaling pathway (AID 743036; active = well fitted activation curve with a large enough effect in the signal ratio in the repeat runs, with a control signal flat, not every such curve was filed as active; the % refers to the signal ratio)
# In short: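 Beta-lactamase under UAS control, stably integrated in HEK293 GripTite cells, reports receptor activation. After 16 h compound treatment, cells received FRET substrate for 2 h at room temperature before fluorescence reading.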
# [19] = biological target: Androgen receptor (Homo sapiens) (UniProt P10275); experiment: qHTS assay to identify small molecule agonists of the androgen receptor (AR) signaling pathway using the MDA cell line (AID 743040; note: nearly all actives have a fitted effect of over 20% in size)
# In short: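 MDA-kb2 breast carcinoma cells carrying MMTV-luciferase (responsive to AR and GR), plated 5 h then treated 16 h with compounds at 37C, 0% CO2. Read-out was ONE-Glo luminescence after 30 min at room temperature.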
# [20] = biological target: Androgen receptor (Homo sapiens) (UniProt P10275); experiment: qHTS assay to identify small molecule antagonists of the androgen receptor (AR) signaling pathway using the MDA cell line (AID 743042; note: nearly all actives have a fitted effect of over 55% in size)
# In short: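 MDA-kb2 breast carcinoma cells carrying MMTV-luciferase (AR/GR responsive) were co-treated with compounds and the agonist R1881 for 16 h at 37C. Inhibition read as ONE-Glo luminescence; CellTiter-Fluor fluorescence measured in parallel for cytotoxicity.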
SMILES,Potency [1],outcome [2],Potency [3],Potency [4],Potency [5],outcome [6],Potency [7],outcome [8],Potency [9],Potency [10],Potency [11],Potency [12],Potency [13],Potency [14],Potency [15],Potency [16],Potency [17],outcome [18],Potency [19],Potency [20]
O=S(=O)(O)c1ccc(O)cc1,inactive,inactive,inactive,inactive,inactive,inactive,inactive,inactive,inactive,inactive,inactive,inactive,inactive,inactive,inactive,,,,,
O=CCc1ccccc1,inactive,inactive,inactive,inactive,inactive,inactive,inactive,inactive,inactive,inactive,inactive,inactive,inactive and 54.5 µM (active),inactive,inactive,inactive,,,,
CNCCCC12CCC(c3ccccc31)c1ccccc12,inactive,inactive,inactive,inactive,inactive,inactive,inactive,inactive,inactive,inactive,10.6 µM (active) and 6.86 µM (active),21.1 µM (active) and 12.2 µM (active),13.3 µM (active) and 6.86 µM (active),inactive and 43.6 µM (active),61.1 µM (active),,,,,
CC(C)OB(OC(C)C)OC(C)C,inactive,inactive,inactive,inactive,inactive,inactive,inactive,inactive,inactive,inactive,,inactive,inactive,inactive,inactive,,,,,
OC1CCCCCCCCCCC1,inactive,inactive,inactive,inactive,inactive,inactive,inactive,inactive,inactive,inactive,inactive,inactive,inactive,inactive,inactive,inactive,,,,
c1cc(-c2ccncc2)ccn1,inactive,inactive,inactive,inactive,inactive,inactive,inactive,inactive,inactive,inactive,inactive,inactive,inactive,inactive,inactive,,,,,
CCC(C)CO (centres undefined),inactive,inactive,inactive,inactive,inactive,inactive,inactive,inactive,inactive,,,inactive,inactive,inactive,inactive,inactive,,,,
CN(C)C(=N)N=C(N)N,inactive,inactive,inactive,inactive,inactive,inactive,inactive,inactive,2.56 µM (active) and inactive,,,,,inactive,inactive,inactive,,,,
CCCCC(CC)COC(=O)c1ccc(N(C)C)cc1 (centres undefined),inactive,inactive,inactive,inactive,inactive,inactive,inactive,inactive,inactive,inactive,inactive,inactive and 54.5 µM (active),inactive and 43.3 µM (active),inactive,inactive,,,,,
CCCCC/C=C/C=C/C=O,inactive,inactive,inactive,inactive,inactive,inactive,inactive,inactive,inactive,inactive,19.3 µM (active),inactive and 21.7 µM (active),inactive and 17.2 µM (active),inactive,inactive,49 µM (active),,,,
Cc1ccc(C)c(O)c1C,inactive,inactive,inactive,inactive,inactive,inactive,inactive,inactive,inactive,inactive,inactive,inactive,inactive,inactive,inactive,inactive,inactive,inactive,inactive,inactive
Brc1cc(Oc2cc(Br)c(Br)c(Br)c2Br)c(Br)c(Br)c1Br,inactive,inactive,inactive,inactive,inactive,inactive,inactive,inactive,inactive,inactive,,inactive,inactive,inactive,inactive,,,,,
O=C(c1ccccc1)c1ccc(O)cc1O,inactive,inactive,inactive,inactive,inactive,inactive,inactive,inactive,inactive,inactive,inactive,inactive,,inactive,inactive,,,,,
CC(C)Oc1ccc2c(=O)c(-c3ccccc3)coc2c1,inactive,inactive,inactive,inactive,inactive,inactive,inactive,inactive,inactive,inactive,,4.22 µM (active),9.44 µM (active),inactive,inactive,,,,,
CCC(C)c1ccccc1O (centres undefined),inactive,inactive,inactive,inactive,inactive,inactive,inactive,inactive,inactive,inactive,,inactive,inactive,inactive,inactive,,,,,
